Laboratory results reported in PubChem BioAssay (NCATS).
Records with an inconclusive call do not appear. A call without a number means that no potency is given here. Active and inactive are the calls of the source. Unless noted, the call rests on the fitted dose curve; in most records, active means well fitted curve in the direction sought with a large enough effect; inconclusive means small, poorly fitted or top-dose-only effect, or another doubt; inactive means no such curve, though single readings can be large; an effect the other way counts as inactive or inconclusive.

Tests used:
[1] = qHTS Validation Assay to Find Inhibitors of Chronic Active B-Cell Receptor Signaling (AID 485345; active means well fitted curve in the direction sought with a large enough effect in the main read-out, with a control signal flat, not every such curve was filed as active)
In short: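 TMD8 ABC-DLBCL cells stably carrying doxycycline-inducible IkappaBalpha–green luciferase fusion plus unfused red luciferase; compounds 46 uM to 3 nM, 4 h at 37C with doxycycline. Corrected green/red luminescence ratio normalized to 10 uM MG-132 and basal cell wells; curves fitted.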

[2] = molecular target: Beta-2 adrenergic receptor (Homo sapiens) (UniProt P07550); test: qHTS validation assay of beta-arrestin-biased ligands of beta2-adrenergic receptor (AID 485366)
Beta-2 adrenergic receptor (Homo sapiens), sequence (P07550 whole entry, looked up): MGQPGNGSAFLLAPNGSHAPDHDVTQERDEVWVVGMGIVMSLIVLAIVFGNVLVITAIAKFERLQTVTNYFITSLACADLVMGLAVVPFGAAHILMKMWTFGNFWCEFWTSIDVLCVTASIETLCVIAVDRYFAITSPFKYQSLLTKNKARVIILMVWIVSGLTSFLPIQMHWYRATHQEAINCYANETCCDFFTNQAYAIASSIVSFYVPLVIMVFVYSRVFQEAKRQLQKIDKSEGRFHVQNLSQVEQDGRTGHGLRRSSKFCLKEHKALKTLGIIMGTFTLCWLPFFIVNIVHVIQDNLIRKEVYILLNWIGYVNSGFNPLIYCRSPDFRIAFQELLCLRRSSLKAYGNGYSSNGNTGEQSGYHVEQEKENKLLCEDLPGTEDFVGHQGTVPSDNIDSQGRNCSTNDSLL
In short: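 Screening used a titration range of up to 46 microM in a beta-arrestin recruitment Tango luciferase assay. Cells in 1% FBS medium were treated 18 hr at 37 degrees C, and luminescence was normalized to %Activity.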

[3] = Quantitative high throughput screen for delayed death inhibitors of the malarial parasite plastid, 96 hour incubation (AID 488745); further: nearly all actives have a fitted effect of over 70% in size; further: potency means the concentration at half of the fitted maximal effect
In short: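 Luciferase-expressing P. falciparum, infected RBCs 2% Hct/0.1% parasitemia (final); 96 h cpd exposure, 37 C, 5% CO2; RPMI 1640 + 0.5% Albumax, bicarbonate, gentamycin. Readout: luminescence loss = growth inhibition.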

[4] = Quantitative high throughput screen for delayed death inhibitors of the malarial parasite plastid, 48 hour incubation (AID 488752); further: nearly all actives have a fitted effect of over 65% in size; further: potency means the concentration at half of the fitted maximal effect
In short: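 Luciferase-expressing P. falciparum in RBCs, 2% Hct, 0.1% parasitemia final; RPMI 1640 + 0.5% Albumax; 48 h, 37 C, 5% CO2; luminescence readout, signal drop = growth inhibition.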

[5] = molecular target: Thioredoxin reductase 1, cytoplasmic (Rattus norvegicus) (UniProt O89049); test: qHTS Assay for Substrates of Mammalian Selenoprotein Thioredoxin Reductase 1 (TrxR1) (AID 488772);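 further: series mostly up to about 57 µM; a drop in NADPH fluorescence below the no-compound background marks a TrxR1 substrate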
Thioredoxin reductase 1, cytoplasmic (Rattus norvegicus), sequence (O89049 whole entry, looked up): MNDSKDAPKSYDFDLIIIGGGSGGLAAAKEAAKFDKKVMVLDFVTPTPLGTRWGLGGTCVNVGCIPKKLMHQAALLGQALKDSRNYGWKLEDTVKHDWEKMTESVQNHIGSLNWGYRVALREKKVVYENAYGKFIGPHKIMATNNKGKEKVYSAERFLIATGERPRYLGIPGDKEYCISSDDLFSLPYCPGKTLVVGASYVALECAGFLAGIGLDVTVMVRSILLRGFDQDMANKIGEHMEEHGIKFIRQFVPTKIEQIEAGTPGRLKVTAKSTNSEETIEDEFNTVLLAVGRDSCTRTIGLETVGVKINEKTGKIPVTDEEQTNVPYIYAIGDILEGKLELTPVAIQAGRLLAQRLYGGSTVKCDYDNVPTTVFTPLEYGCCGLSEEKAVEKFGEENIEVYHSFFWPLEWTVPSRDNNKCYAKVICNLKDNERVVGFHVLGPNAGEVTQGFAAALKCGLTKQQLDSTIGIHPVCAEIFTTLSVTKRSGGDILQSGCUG
In short: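 In this dual-purpose format, potential substrates are identified from the first fluorescence read after selenite addition, not from the 8-minute delta. Rat enzyme is preincubated with NADPH and then with compound at ~22 deg C.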

[6] = molecular target: Thioredoxin reductase 1, cytoplasmic (Rattus norvegicus) (UniProt O89049); test: qHTS Assay for Inhibitors of Mammalian Selenoprotein Thioredoxin Reductase 1 (TrxR1) (AID 488773); conditions: Potency: inhibition; further: nearly all actives have a fitted effect of over 40% in size; further: potency means the concentration at half of the fitted maximal effect
In short: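 Inhibition is scored from the loss of NADPH fluorescence between first and last reads of an 8-min kinetic run. Selenite (400 uM) was the substrate, added after 15 min compound preincubation at room temperature.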

[7] = molecular target: Flap endonuclease 1 (Homo sapiens) (UniProt P39748); test: qHTS Validation Assay for the Inhibitors of Human Flap endonuclease 1 (FEN1) (AID 488816); further: potency means the concentration at half of the fitted maximal effect
Flap endonuclease 1 (Homo sapiens), sequence (P39748 whole entry, looked up): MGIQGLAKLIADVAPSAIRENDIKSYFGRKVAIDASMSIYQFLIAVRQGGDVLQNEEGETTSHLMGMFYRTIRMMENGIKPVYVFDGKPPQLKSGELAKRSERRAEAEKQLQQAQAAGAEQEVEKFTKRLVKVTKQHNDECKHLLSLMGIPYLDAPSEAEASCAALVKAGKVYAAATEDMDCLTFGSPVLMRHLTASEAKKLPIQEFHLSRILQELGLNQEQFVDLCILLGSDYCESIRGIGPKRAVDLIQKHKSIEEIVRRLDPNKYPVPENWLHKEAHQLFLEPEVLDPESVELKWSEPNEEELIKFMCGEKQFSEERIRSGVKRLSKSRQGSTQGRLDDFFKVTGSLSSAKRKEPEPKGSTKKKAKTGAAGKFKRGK
In short: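 Enzyme reagent 10 nM; cpds pinned; 15 min RT preinc.; substrate 50 nM final; reads t=0 and 15 min; no-enzyme buffer wells as neg. control; normalized data, 4-parameter Hill fit.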

[8] = molecular target: M-phase phosphoprotein 8 (Homo sapiens) (UniProt Q99549); test: qHTS Validation Assay for Inhibitors for MPP8 Chromodomain Interactions with Methylated Histone Tails (AID 488949); further: nearly all actives have a fitted effect of over 55% in size; further: potency means the concentration at half of the fitted maximal effect
M-phase phosphoprotein 8 (Homo sapiens), sequence (Q99549 whole entry, looked up): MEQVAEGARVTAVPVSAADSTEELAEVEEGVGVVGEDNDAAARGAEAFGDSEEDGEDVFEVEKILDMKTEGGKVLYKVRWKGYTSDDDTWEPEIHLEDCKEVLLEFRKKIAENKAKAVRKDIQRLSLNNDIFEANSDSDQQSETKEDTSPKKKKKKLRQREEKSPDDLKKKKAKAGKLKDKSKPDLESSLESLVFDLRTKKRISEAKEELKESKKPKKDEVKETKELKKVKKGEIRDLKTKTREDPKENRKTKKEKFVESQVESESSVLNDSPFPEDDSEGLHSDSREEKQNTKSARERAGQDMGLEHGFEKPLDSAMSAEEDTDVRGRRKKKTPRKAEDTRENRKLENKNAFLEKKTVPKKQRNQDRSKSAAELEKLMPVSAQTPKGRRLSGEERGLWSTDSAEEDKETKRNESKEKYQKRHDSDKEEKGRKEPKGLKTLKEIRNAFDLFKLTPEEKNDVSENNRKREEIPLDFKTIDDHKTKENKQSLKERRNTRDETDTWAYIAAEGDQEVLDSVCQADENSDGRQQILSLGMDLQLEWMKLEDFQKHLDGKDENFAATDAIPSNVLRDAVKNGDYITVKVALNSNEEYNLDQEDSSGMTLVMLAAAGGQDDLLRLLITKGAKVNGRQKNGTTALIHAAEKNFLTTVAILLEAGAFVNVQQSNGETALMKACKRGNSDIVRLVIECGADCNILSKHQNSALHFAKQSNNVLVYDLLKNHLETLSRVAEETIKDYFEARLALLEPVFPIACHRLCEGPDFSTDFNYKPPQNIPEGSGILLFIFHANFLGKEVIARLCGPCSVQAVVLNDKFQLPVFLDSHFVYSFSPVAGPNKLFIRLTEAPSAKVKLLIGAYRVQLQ
In short: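 Chemiluminescent proximity assay: histidine-tag capture via nickel acceptor beads, biotin peptide via streptavidin donor beads. Protein and peptide each at 50 nM, pH 7.4, with 30 min incubations at room temperature for complex formation, compound exposure and bead binding.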

[9] = molecular target: Chromobox protein homolog 1 (Homo sapiens) (UniProt P83916); test: qHTS Validation Assay for Inhibitors of HP1-beta Chromodomain Interactions with Methylated Histone Tails (AID 488953); further: nearly all actives have a fitted effect of over 50% in size; further: potency means the concentration at half of the fitted maximal effect
Chromobox protein homolog 1 (Homo sapiens), sequence (P83916 whole entry, looked up): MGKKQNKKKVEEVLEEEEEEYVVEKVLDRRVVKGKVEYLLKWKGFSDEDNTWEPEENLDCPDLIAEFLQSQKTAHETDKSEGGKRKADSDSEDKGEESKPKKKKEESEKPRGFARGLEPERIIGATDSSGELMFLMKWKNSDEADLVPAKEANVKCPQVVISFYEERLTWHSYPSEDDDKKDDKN
In short: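 AlphaScreen proximity readout: streptavidin donor and Ni-chelate acceptor beads, 10 ug/mL final, 30 min dark, RT. Complex of 50 nM HP1-beta and 50 nM b-H3(1-18)K9me3 formed 30 min, then compound-treated 30 min; PBS pH 7.4/0.01% Tween-20.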

[10] = molecular target: ATP-dependent 6-phosphofructokinase (Trypanosoma brucei brucei) (UniProt O15648); test: qHTS Validation Assay to Find Inhibitors of T. brucei phosphofructokinase (AID 485368); further: potency means the concentration at half of the fitted maximal effect
ATP-dependent 6-phosphofructokinase (Trypanosoma brucei brucei), sequence (O15648 whole entry, looked up): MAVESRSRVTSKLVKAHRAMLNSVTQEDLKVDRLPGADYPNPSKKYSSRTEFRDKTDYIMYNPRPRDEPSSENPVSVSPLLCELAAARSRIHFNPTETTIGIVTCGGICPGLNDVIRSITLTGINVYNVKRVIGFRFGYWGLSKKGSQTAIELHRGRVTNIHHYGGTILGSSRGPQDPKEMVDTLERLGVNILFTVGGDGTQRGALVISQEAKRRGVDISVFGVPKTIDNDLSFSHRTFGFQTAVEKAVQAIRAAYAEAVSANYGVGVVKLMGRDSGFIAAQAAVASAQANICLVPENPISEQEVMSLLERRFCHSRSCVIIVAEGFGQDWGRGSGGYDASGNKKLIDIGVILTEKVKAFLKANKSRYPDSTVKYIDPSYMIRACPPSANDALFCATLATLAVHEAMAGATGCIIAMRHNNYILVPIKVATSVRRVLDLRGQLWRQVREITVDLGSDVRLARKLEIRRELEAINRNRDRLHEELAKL
From the text: NIH Molecular Libraries Probe Production Network [MLPCN]
NIH Chemical Genomics Center [NCGC]
PI Name: Malcolm Walkinshaw, University of Edinburgh
Various species of the protozoan family Trypanosomatidae are responsible for a range of serious human diseases in tropical and subtropical areas of the world. […] Many of the disorders caused by trypanosomatids are fatal if left untreated, but most currently used drugs are inefficient and toxic.
Oxidative metabolism involving the mitochondrial tricarboxylic acid cycle and oxidative phosphorylation are repressed in these parasites, and recent RNA interference (RNAi) experiments have shown that even partial depletion of certain individual glycolytic enzymes can lead to the death of cultured parasites. One such glycolytic enzyme, phosphofructokinase (PFK), catalyzes the formation of fructose-1,6-bisphosphate (F1,6BP) and ADP from fructose-6-phosphate (F6P) and ATP, and in many metabolic circumstances makes an important contribution to the control of flux through the glycolytic pathway. As a specific glycolytic target, PFK is particularly attractive as it catalyzes the first irreversible step in glycolysis, and structural and kinetic studies have shown very substantial and essential differences from corresponding host enzymes, allowing for the discovery of parasite-selective inhibitors.
The goal of this screen is to find small-molecule inhibitors of T. brucei PFK using a biochemical assay that measures PFK activity as a function of ADP production. A luminescence-based assay for T. brucei PFK activity has been developed which uses luciferase to detect production of ADP. Traditional luciferase-based nucleotide detection reagents rely on ATP production as a direct substrate for the luciferase reaction; however, PFK catalyzes the transfer of a phosphate from ATP to F6P, resulting in the net depletion of ATP. To directly measure the ADP product of the PFK reaction, we used the ADP-Glo detection kit (Promega), which utilizes two separate reactions to 1) deplete all remaining uncatalyzed ATP and 2) convert all remaining ADP to ATP, which is then detected through a traditional luciferase-coupled reaction. Compounds were screened as a concentration-titration series that ranged from 57 uM to 0.7 nM.
NCGC Assay Protocol Summary:
Substrate buffer was dispensed into white, solid 1536-well plates at 3uL/well in 0.1M triethanolamine (TEA) buffer, pH 8.0, containing final concentrations of 5 mM MgCl2, 0.01% Tween20, 0.5 mM fructose-6-phosphate (F6P) and 0.1mM ATP. Then, 23 nL of compounds or DMSO were delivered to each well using a pin tool. […] The luminescent detection reagent, ADP-Glo (Promega), was then added in two steps: the first reagent, ADP-Glo (which converts remaining uncatalyzed ATP), was added at 2.5uL/well and incubated for ten minutes at room temperature, and the second component, Kinase Detection reagent (which converts ADP to ATP as a substrate for luciferase-based luminescence), was added immediately after at 5uL/well, followed by one final ten minute room temperature incubation. The plates were measured on a ViewLux plate reader for luminescent signal using a clear filter with a one second exposure. The %Activity was determined from the corrected luminescence values. […]
Concentration-response curves were fitted to the signals arising from the resulting luminescence. […]

Q: Which outcome [1] does the source give for CCN1CCCC1CNC(=O)c1cc(S(N)(=O)=O)ccc1OC (configuration not stated) here?
A: inactive

Q: And the outcome [2]?
A: inactive

Q: And the Potency [3]?
A: inactive

Q: What about the Potency [4] of the same molecule?
A: inactive

Q: And the outcome [5]?
A: inactive

Q: What about the Potency [6] of the same molecule?
A: inactive

Q: What about the Potency [7] of the same molecule?
A: inactive

Q: What about the Potency [8] of the same molecule?
A: inactive

Q: And the Potency [9]?
A: inactive

Q: What does the source list for CC(C)(C)NC(=O)[C@H]1CC[C@H]2[C@@H]3CC[C@H]4NC(=O)C=C[C@]4(C)[C@H]3CC[C@]12C?
A: Potency [3]: inactive; Potency [4]: inactive; Potency [8]: inactive

Q: Which results are given for NC(=O)c1ccc2[nH]ccc2c1?
A: outcome [1]: inactive; outcome [2]: inactive; outcome [5]: inactive; Potency [6]: inactive; Potency [7]: inactive; Potency [8]: inactive; Potency [9]: inactive

Q: With COc1cc2ncnc(Nc3cccc(Cl)c3)c2cc1OC as the molecule, how does the outcome [2] read?
A: inactive

Q: And the Potency [3]?
A: 3.29 µM (active)

Q: And the Potency [4]?
A: 2.62 µM (active)

Q: What about the outcome [5] of the same molecule?
A: inactive

Q: And the Potency [6]?
A: inactive

Q: And the Potency [7]?
A: inactive

Q: What about the Potency [8] of the same molecule?
A: inactive

Q: And the Potency [9]?
A: inactive

Q: For OCc1ccc(-c2nn(Cc3ccccc3)c3ccccc23)o1, which outcome [2] is on record?
A: inactive

Q: And the Potency [3]?
A: inactive

Q: And the Potency [4]?
A: inactive

Q: And the outcome [5]?
A: inactive

Q: What about the Potency [7] of the same molecule?
A: inactive

Q: And the Potency [8]?
A: 25.1 µM (active)

Q: What about the Potency [9] of the same molecule?
A: 39.8 µM (active)

Q: Which outcome [1] does the source give for CC(C)NCC(O)c1ccc(NS(C)(=O)=O)cc1 (configuration not stated) here?
A: inactive

Q: And the Potency [4]?
A: inactive

Q: What about the outcome [5] of the same molecule?
A: inactive

Q: And the Potency [6]?
A: inactive

Q: And the Potency [7]?
A: inactive

Q: What about the Potency [8] of the same molecule?
A: inactive

Q: And the Potency [9]?
A: inactive

Q: For NC(=O)c1cccc(N)c1, which outcome [1] is on record?
A: inactive

Q: What about the outcome [2] of the same molecule?
A: inactive

Q: And the Potency [3]?
A: inactive

Q: What about the Potency [4] of the same molecule?
A: inactive

Q: What about the outcome [5] of the same molecule?
A: inactive

Q: What about the Potency [6] of the same molecule?
A: inactive

Q: And the Potency [7]?
A: inactive

Q: And the Potency [8]?
A: inactive

Q: What about the Potency [9] of the same molecule?
A: inactive

Q: Which outcome [1] does the source give for N[C@@H](Cc1ccc(O)c(O)c1)C(=O)O here?
A: inactive

Q: And the outcome [2]?
A: inactive

Q: And the Potency [10]?
A: 23.9 µM (active)

Q: And the outcome [5]?
A: inactive

Q: And the Potency [6]?
A: 29.9 µM (active)

Q: What about the Potency [7] of the same molecule?
A: 3.77 µM (active)

Q: What about the Potency [8] of the same molecule?
A: 7.52 µM (active)

Q: What about the Potency [9] of the same molecule?
A: 31.6 µM (active)

Q: Which outcome [1] does the source give for O=C(O)C1CCCN(CCC=C(c2ccccc2)c2ccccc2)C1 (configuration not stated) here?
A: inactive

Q: And the outcome [2]?
A: inactive

Q: What about the Potency [3] of the same molecule?
A: inactive

Q: And the Potency [4]?
A: inactive

Q: What about the outcome [5] of the same molecule?
A: inactive

Q: And the Potency [6]?
A: inactive

Q: What about the Potency [7] of the same molecule?
A: inactive

Q: What about the Potency [8] of the same molecule?
A: inactive

Q: What about the Potency [9] of the same molecule?
A: inactive
